A selection: hits, their analogues and other compounds. The true share with any hit is near 31%.
CYP2C19 activ: increases human CYP2C19 enzyme activity | P33261 | recombinant CYP2C19, luciferin-H EGE luminescence; active compounds read high; 0 = fully inhibited enzyme, 1 = untreated enzyme | activation factor at 5 µM | 96,000 tested, under 10 active | AID 1025;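 active = activation factor of at least 2 at 5 µM in the primary screen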
Target sequence (P33261 whole entry, looked up): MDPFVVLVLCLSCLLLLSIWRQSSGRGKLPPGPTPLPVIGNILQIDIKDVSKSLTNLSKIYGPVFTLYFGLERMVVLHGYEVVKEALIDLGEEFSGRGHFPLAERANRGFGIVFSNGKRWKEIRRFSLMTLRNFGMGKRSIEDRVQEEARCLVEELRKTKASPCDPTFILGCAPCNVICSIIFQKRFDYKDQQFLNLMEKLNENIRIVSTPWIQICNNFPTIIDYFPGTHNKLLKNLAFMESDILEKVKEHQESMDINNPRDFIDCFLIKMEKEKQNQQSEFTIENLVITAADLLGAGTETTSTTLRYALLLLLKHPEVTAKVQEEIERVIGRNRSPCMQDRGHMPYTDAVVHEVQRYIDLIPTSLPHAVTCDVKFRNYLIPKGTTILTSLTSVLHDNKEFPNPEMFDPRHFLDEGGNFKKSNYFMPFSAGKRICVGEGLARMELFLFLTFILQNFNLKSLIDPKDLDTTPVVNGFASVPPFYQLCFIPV
CYP2C19 inh: blocks human cytochrome P450 2C19 | inhibition, % at 5 µM | CYP2C19 Supersomes, luciferin-H EGE luminescence, 30 min | hit rate 21% among 96,000 | P33261 | AID 778;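 active = CYP2C19 inhibition above a set limit at 5 µM in the primary screen, cut at about 50% in these data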
PLAP act: activators of human placental alkaline phosphatase; hit rate 1.2% among 96,000; AID 696; activation fold at 20 µM; purified PLAP enzyme, luminescent substrate read-out; active compounds read high; P05187; in the data active = activation fold above about 2
CYP2C9 inh: blocks human cytochrome P450 2C9; AID 777; CYP2C9 Supersomes, luciferin-H conversion, luminescence; hit rate 20% among 96,000; inhibition, % at 5 µM;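 active = blocking of liver enzyme CYP2C9 beyond about 50% at 5 µM, limit read from the data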
CYP2C9 act: activators of human CYP2C9; hit rate 1.4% among 96,000; AID 1024; P11712; activation factor at 5 µM; recombinant CYP2C9, luciferin-H conversion, luminescence; active compounds read high; factor 1 = untreated enzyme, 0 = blocked;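 active = activation factor of 2 or more for CYP2C9 at a 5 µM dose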
A number is an active result; i = inactive; nt = not tested or not shown; ! = not active in a repeat.

SMILES	CYP2C19 activ	CYP2C19 inh	PLAP act	CYP2C9 inh	CYP2C9 act
O=C(c1cc2nc(-c3ccco3)cc(C(F)(F)F)n2n1)N1CCN(c2ccccc2)CC1	i	63	i	72	i
Nc1ccc(C23CC4CC(CC(CO)(C4)C2)C3)cc1	i	71	i	i	i
COc1ccc(OC)c(NC(=O)CCN2CCN(c3ccccc3)CC2)c1	i	i	i	i	i
CC1(C)Cc2ccccc2-c2nnc(SCC(=O)N3CCN(c4ccccc4)CC3)n21	i	79.9	i	61.6	i
COc1ccc(Oc2nc(C(F)(F)F)nc3ccccc23)cc1	i	i	i	i	i
COC(=O)/C=c1/sc2nc3ccccc3n2c1=O	i	i	i	i	i
CCCS(=O)(=O)N1CCCC(C(=O)NCCCN(CC)c2cccc(C)c2)C1 (stereo not given)	i	i	i	i	i
Cc1cc(NS(=O)(=O)c2ccc(NC(=O)CCCOc3ccccc3)cc2)no1	i	i	i	i	i
Cc1noc(C)c1S(=O)(=O)Nc1ccc(C(=O)NC2CCCCCC2)cc1	i	i	i	i	i
O=C(CSc1nn(-c2ccccc2)c(=S)s1)Nn1cnnc1	i	64	i	98	i
Cc1cc(-n2nc(C)cc2C)n2nc(C)c(-c3ccc(Cl)cc3)c2n1	i	i	i	i	i
CC(/C=N/n1c(C2CCCCC2)n[nH]c1=S)=C\c1ccccc1	i	i	i	61	i
CC(=O)c1cccc(NC(=O)N2CCCc3ccccc32)c1	i	i	i	i	i
Cn1c(SCC(=O)N2CCN(c3ccccc3)CC2)nnc1-c1c[nH]c2ccccc12	i	54.3	i	i	i
CS(=O)(=O)c1cccc(C(=O)NC(c2ccccc2)c2ccccc2)c1	i	74.6	i	97.1	i
COc1ccccc1OCc1nc(C#N)c(NCc2ccco2)o1	i	74	i	80	i
c1ccc2[nH]c(-c3ccnc4ccccc34)nc2c1	i	i	i	54!	i
CC(=O)c1c(C)[nH]c(C(=O)CSc2nnc(-c3ccccc3)o2)c1C	i	57	i	i	i
COc1ccc(OCC(=O)Nc2ccc(N3CCOCC3)c(Cl)c2)cc1	i	i	i	65	i
CCOc1ccc(S(=O)(=O)NCCC(=O)OC(C)C(=O)N2CCc3ccccc32)cc1 (stereo not given)	i	50	i	i	2.1
CC1CCN(C(=O)CSc2nc3ccccc3s2)CC1	i	57	i	63	i
CCOc1cccc(C2C(C#N)=C(N)Oc3cc(C)n(Cc4ccccn4)c(=O)c32)c1OCC (stereo not given)	i	i	i	i	i
N#CCC(=O)N/N=C/c1ccc(OS(=O)(=O)c2ccccc2)cc1	i	i	i	i	i
COc1ccc(CN(Cc2ccccn2)C(=O)CN2C(=O)COc3ccccc32)cc1	i	i	i	i	i
Cc1occc1-c1nnc(SCC(=O)N2CCOCC2)n1Cc1ccco1	i	i	i	i	i
SMILES	CYP2C19 activ	CYP2C19 inh	PLAP act	CYP2C9 inh	CYP2C9 act
O=C(c1cc(-c2ccccc2)on1)N1CCN(Cc2ccc3c(c2)OCO3)CC1	i	70.1	i	68.5	i
CCOC(=O)C1CCCN(C(=O)CCCn2nc(C)n3c(cc4sccc43)c2=O)C1 (stereo not given)	i	i	i	i	i
Cc1onc(-c2ccccc2Cl)c1C(=O)Nc1nnc(-c2cccc([N+](=O)[O-])c2)s1	i	i	i	i	i
Cc1noc(C)c1COc1ccc(C(=O)OCC(=O)NC2CCCCC2C)cc1 (stereo not given)	i	i	i	59	i
Cc1cc(Nc2nc3ccccc3[nH]c2=O)n(-c2ccccc2)n1	i	i	i	64	i
CCn1c(=O)cc(OCC(=O)Nc2cccc(C)n2)c2ccccc21	i	i	i	i	i
CCOC(=O)c1c(Nc2ccccc2N)cc(C)nc1C	i	72	i	i	i
CCOC(=O)c1sc2ncn(CC(=O)N(CC)CC)c(=O)c2c1C	i	i	i	i	i
Cc1c([N+](=O)[O-])cc(C(=O)Oc2ccc(Br)cc2C(=S)N2CCCCC2)cc1[N+](=O)[O-]	i	54	i	i	i
Cc1ccc(-n2cc(C(=O)c3ccc4ccccc4c3O)cn2)cc1	i	i	i	i	i
O=C(NCc1ccc2c(c1)OCO2)C1CC(=O)N(CCc2ccccc2)C1 (stereo not given)	i	i	i	77	i
O=C(OCCN1CCCCC1)c1ccc(O)cc1	i	i	i	i	i
COc1ccc(-c2nnn(CC(=O)N(CC(=O)NCCC(C)C)Cc3cccs3)n2)cc1OC	i	i	i	i	i
CCSc1nc2cc(OC)c(OC)cc2c(=O)n1CCc1ccccc1	i	i	i	i	i

Bioassay records: PubChem BioAssay, Sanford-Burnham Center for Chemical Genomics
